# Assay results reported in PubChem BioAssay AID2551 (National Center for Advancing Translational Sciences (NCATS), 2010).
# Out of some 310,000 compounds screened, about 17,000 (5.5%) were called active. Roughly 11% stayed inconclusive and do not appear here. Calls follow the shape of the dose curve; as a rule, active = well fitted inhibition curve with a large enough effect; inconclusive = small, poorly fitted or top-dose-only effect, or effect the other way; inactive = no such curve, though single readings can be large or run the other way. The list comes from a sample in which actives are over-represented; it also holds similar structures and randomly drawn compounds. Entries that show only a call come without a potency.
# Biological target: Nuclear receptor ROR-gamma (Mus musculus) (UniProt P51450)
# Sequence (P51450 whole entry, looked up): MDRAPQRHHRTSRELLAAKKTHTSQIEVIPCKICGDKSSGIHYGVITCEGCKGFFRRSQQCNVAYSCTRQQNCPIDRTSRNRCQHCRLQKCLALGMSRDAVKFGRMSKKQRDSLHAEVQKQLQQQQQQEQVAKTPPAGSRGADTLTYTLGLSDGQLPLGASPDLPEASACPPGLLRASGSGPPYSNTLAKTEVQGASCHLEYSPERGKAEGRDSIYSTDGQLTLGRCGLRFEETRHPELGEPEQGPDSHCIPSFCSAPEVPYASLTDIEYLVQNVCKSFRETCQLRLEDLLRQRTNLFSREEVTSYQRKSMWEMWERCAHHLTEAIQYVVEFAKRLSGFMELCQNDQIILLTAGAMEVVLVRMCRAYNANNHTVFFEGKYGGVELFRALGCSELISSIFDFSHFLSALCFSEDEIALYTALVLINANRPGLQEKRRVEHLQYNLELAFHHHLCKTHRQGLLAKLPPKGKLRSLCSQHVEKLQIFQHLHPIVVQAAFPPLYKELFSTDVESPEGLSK
# Assay: qHTS for inhibitors of ROR gamma transcriptional activity; also: nearly all actives have a fitted effect of over 60% in size
# Settings: Drosophila S2 Gal4-RORgamma UAS-luciferase reporter, 20 h; series mostly up to 53.6 µM
# How it was run: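 In this cell-based reporter format, copper sulfate (700 uM final) drives Gal4–ROR gamma fusion expression from a metallothionein promoter in Drosophila Schneider cells; compounds preincubated 1 hr, reporter read after 20 hr at ambient temperature.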
# Potency is read from the fitted curve at half-maximal effect.
row,SMILES,Potency
1,COC(=O)CN1C(=O)[C@H]2[C@@H](/C=C/c3ccccc3)N3C(=O)CN(CC4CC4)C(=O)[C@@]3(Cc3ccccc3)[C@H]2C1=O,inactive
2,COC(=O)c1ccc(C(=O)OC)c(NC(=S)N2CCN(c3cc(Cl)ccc3C)CC2)c1,inactive
3,CCOc1ccccc1CNS(=O)(=O)c1cc(-c2cc(C)no2)ccc1C,inactive
4,O=C1N=C(N2CCCC2)S/C1=C\c1cccc(Br)c1,inactive
5,C=CCOc1ccc(/C=C2/C(=O)ON=C2C)cc1OCC,inactive
6,c1ccc(-c2cc(N3CCCCC3)c3ccccc3n2)cc1,14.1 µM (active)
7,Cc1c(CN2CCC(n3nccc3NC(=O)CCc3ccccc3)CC2)cnn1C,inactive
8,CCOc1ccc(-c2nc(N)ncc2-c2ccccc2OC)c(O)c1,inactive
9,CN(Cc1ccccc1)S(=O)(=O)c1nnc(NC(=O)c2ccccc2F)s1,inactive
10,Cc1cccc(N2CCN(C(=O)/C=C/c3ccco3)CC2)c1C,inactive
11,CCCc1cc(=O)[nH]c(SCC(=O)OCc2ccccc2)n1,inactive
12,COc1ccc(-c2n[nH]c(C)c2-c2ccc(OC)c(OC)c2)c(O)c1,10 µM (active)
13,CCn1c(=O)c(=O)[nH]c2c(=O)oc3ccc(S(=O)(=O)Nc4ccc(OC)cc4)cc3c21,inactive
14,COc1cc(CCC(=O)N2CCN(c3ccccc3Cl)CC2)cc(OC)c1OC,inactive
15,CCOc1ccc(-c2nnc(-c3ccco3)o2)cc1,15.8 µM (active)
16,COc1cccc(CCNC(=O)c2cccc(NC(=O)C3=C(C)OCCS3)c2)c1,inactive
17,CC(/C=C/c1ccccc1)=N\NC(=O)C1CC1(C)c1ccccc1 (centres undefined),inactive
18,COc1cc(/C=N/NC(=O)c2cc(C)n(-c3ccc(F)cc3)c2C)cc(OC)c1O,inactive
19,Cc1ccc(C(=O)CSc2ccccc2C(=O)O)cc1,10 µM (active)
20,Brc1ccc(Nc2c3c(nc4ncnn24)CCC3)cc1,12.6 µM (active)
21,Cc1cc(-c2ccc(S(=O)(=O)N3CCN(c4cccc(C(F)(F)F)c4)CC3)s2)on1,inactive
22,CC(NC(=S)Nc1ccccc1)C1COc2ccccc2O1 (centres undefined),6.31 µM (active)
23,CC(C)c1ccc(S(=O)(=O)NC2CCCC2)cc1,inactive
24,CCOC(=O)N1CCN(C(=O)c2ccc3c(=O)n(CCc4ccc(OC)c(OC)c4)c(=O)[nH]c3c2)CC1,inactive
25,S=C(NN=C1CCN(Cc2ccccc2)CC1)NC1CCCCC1,2.24 µM (active)
26,O=C(Nc1ccccc1Cl)Nc1cccc2cccnc12,inactive

row,SMILES,Potency
1,CCOC(=O)C1=C(NC(=S)NC(=O)c2ccccc2)c2ccccc2CC1(C)C,4.47 µM (active)
2,CC(C)(C)C(=O)Cn1c(NCCO)nc2ccccc21,inactive
3,Cc1noc(NS(=O)(=O)c2ccc(N/C=C/C(=O)c3ccccc3)cc2)c1C,inactive
4,Cc1cccc(NC(=S)NCCc2ccc(F)cc2)c1C,2 µM (active)
5,CC1C(=O)Nc2ccccc2N1C(=O)c1c(F)cccc1F (centres undefined),inactive
6,COc1ccc(CCNS(=O)(=O)c2ccc(Cl)s2)cc1OC,inactive
7,CN(CC(=O)Nc1ccccc1[N+](=O)[O-])Cc1ccc(Br)cc1,inactive
8,CCN(CC(=O)Nc1cccc(S(N)(=O)=O)c1)Cc1nc2ccccc2c(=O)[nH]1,2.82 µM (active)
9,C[C@H](NC(=O)C1CC(=O)N(c2ccc3c(c2)OCO3)C1)C(=O)NCc1ccco1 (some centres undefined),inactive
10,COc1cc(/C=N/n2c(C)n[nH]c2=S)ccc1OCc1ccccc1,6.31 µM (active)
11,COc1ccc(C(O)(C2CCCCC2)C(CN2CCCC2)c2ccccc2)cc1 (centres undefined),inactive
12,COc1ccccc1NC(=O)c1cc(N2C(=O)C3C4CCC(C4)C3C2=O)ccc1Cl (centres undefined),inactive
13,CC(NC(=S)NC1CCCCC1)C(c1ccccc1)N1CCOCC1 (centres undefined),5.01 µM (active)
14,CC1(C)Cc2cccc(OCC(=O)NCc3ccccc3)c2O1,inactive
15,COCCNc1ncnc2c1nc1n2CCCC1,inactive
16,CCOc1cc(C2/C(=C(/O)c3ccc(S(=O)(=O)N4CCCCC4)cc3)C(=O)C(=O)N2CCOC)ccc1O (centres undefined),inactive
17,COc1ccccc1N1CC(C(=O)Nc2nnc(SCC(=O)NC(C)C)s2)CC1=O (centres undefined),inactive
18,Cc1ccc(N(CC(=O)NCC2CCCO2)C(=O)CNS(=O)(=O)c2ccc(Cl)cc2)cc1 (centres undefined),inactive
19,COc1cccc(NC(=O)c2ccc(S(=O)(=O)N(C)C)cc2)c1,inactive
20,COc1ccc(Cc2nnc(NC(=O)c3ccc(OC)cc3OC)s2)cc1,inactive
21,Cn1c(=O)[nH]c(=O)c2c1nc(N1CCN(C(c3ccccc3)c3ccccc3)CC1)n2CCO,inactive
22,Cc1cc(N2CCCC2)n2nc(C)c(-c3ccccc3)c2n1,inactive
23,Cc1ccccc1OCC(=O)N(Cc1cccc(F)c1)C1CCS(=O)(=O)C1 (centres undefined),inactive
24,Cc1cccc(C(=O)N2CCCN(C(=O)c3cccc(C)c3)CC2)c1,inactive
25,O=C(NCc1cc(F)cc(C(F)(F)F)c1)C1CCC(=O)N(C2CCCC2)C1 (centres undefined),inactive
26,O=C(N/N=C/c1cccc(Br)c1)c1ccc(N2CCCC2=O)cc1,inactive

row,SMILES,Potency
1,CCOC(=O)c1c(C)nc(-c2ccccc2)nc1NC(=O)C(C)C,inactive
2,COC(=O)COc1ccc2c(=O)c(Oc3ccccc3Br)coc2c1,inactive
3,N#Cc1ccc(/C=C2\CCn3c2nc2cc(C(=O)O)ccc2c3=O)cc1,inactive
4,O=C(COc1ccc2ccc(=O)oc2c1)NCC(O)c1ccccc1 (centres undefined),inactive
5,C/C(=C\C(=O)c1ccc(Br)cc1)N1CCCCC1,inactive
6,O=C(CCCCCn1c(=S)[nH]c2ccsc2c1=O)NC1CCCCC1,11.2 µM (active)
7,COc1ccc(CCNS(=O)(=O)c2cn(C)nc2C)cc1,inactive
8,Cc1cc(C)c2nc(N3CCC(C(=O)NCCN4CCOCC4)CC3)sc2c1,inactive
9,COc1ccc(-c2cc(C(=O)N3CCN(Cc4ccc5c(c4)OCO5)CC3)on2)cc1OC,inactive
10,Cc1ccccc1-c1ccc(C(=O)O)s1,inactive
11,O=C(Nc1cccc(Br)c1)c1ccc2snnc2c1,inactive
12,CC(NC(=S)Nc1ccc(S(N)(=O)=O)cc1)c1ccc2c(c1)OCO2 (centres undefined),inactive
13,CCOC(=O)N1CCN(CCC(=O)Nc2ccccc2)CC1,inactive
14,CC1CCN(C(=O)CCc2nnc3ccc(NCc4ccco4)nn23)CC1,inactive
15,COc1ccc(-c2csc(NC(=O)c3ccc(N4C(=O)CCC4=O)cc3)n2)cc1OC,inactive
16,COc1cc(N2C(=O)CSC2=S)cc(OC)c1OC,inactive
17,Cc1cccc(C)c1NC(=O)CSc1nnc(-c2ccccc2)n1Cc1ccc2c(c1)OCO2,inactive
18,Cc1nn(C)cc1CNC(=O)Nc1ccc(Cl)cc1,inactive
19,Cc1ccc(S(=O)(=O)NCC2CCC(C(=O)N3CCOCC3)CC2)cc1 (centres undefined),inactive
20,CCn1cc(/C=C(\NC(=O)c2ccc(C)cc2)C(=O)NCCN2CCOCC2)c2ccccc21,inactive
21,Cc1cc(=O)oc2c3c(cc(OCC(=O)NCCC(=O)N[C@@H](C)C(=O)O)c12)OC(C)(C)CC3,inactive
22,CCCn1nc(NC(=O)C(C)C)c2cc3cc(OC)ccc3nc21,inactive
23,O=C1c2cccc3c([N+](=O)[O-])ccc(c23)C(=O)N1CC1CCCO1 (centres undefined),15.8 µM (active)
24,COc1ccc(-n2cnc3cc(C(=O)NC4CCCC4)ccc32)cc1,inactive
25,CCCCN1C(=O)/C(=C2/Sc3ccc(Cl)cc3N2CC)SC1=S,inactive
26,Cc1cc(C)cc(NC(=S)NCCCN2CCOCC2)c1,inactive

row,SMILES,Potency
1,CCOC(=O)c1c(NC(=O)/C=C/c2ccco2)sc(C)c1C,inactive
2,Cc1ccc(-c2c3c(=O)n(C)c(=O)n(C)c3cn2-c2ccccc2O)cc1,inactive
3,COc1ccccc1N1CC(O)=C(c2nc3ccccc3s2)C1=N,inactive
4,CCOc1cc(N2CCOCC2)c(OCC)cc1NC(=O)COc1cccc2cccnc12,inactive
5,CCCOc1ccc(C(=O)C(CCC(CNCC)C(=O)c2ccc(OCCC)cc2)CNCC)cc1 (centres undefined),15.8 µM (active)
6,C=CCNc1nc(N)c([N+](=O)[O-])c(NC2CCCCC2)n1,inactive
7,Cc1cc(SCC(=O)NCCN2C(=O)CSC2=O)nc2ccccc12,11.2 µM (active)
8,O=C(Nc1cccc(Cl)c1N1CCOCC1)c1cccnc1,inactive
9,CN=C1S/C(=C\c2c(OC)cc(OC)cc2OC)C(=O)N1C,inactive
10,CCOC(=O)Nc1sc(C(=O)N(C)C)c(C)c1C(=O)OCC,inactive
11,CC(CC(=O)O)CC(=O)NNC(=O)c1cccc(Br)c1 (centres undefined),inactive
12,CN(Cc1ccccc1)C(=O)CSc1nc2ccccc2[nH]1,inactive
13,COCCCNC(=S)NNC(=O)C(O)(c1ccccc1)c1ccccc1,inactive
14,Cc1ccc(CNC(=O)[C@@H](NC(=O)Cc2ccccc2)C(C)C)cc1,inactive
15,CN(C)S(=O)(=O)c1cccc(NC(=O)Cc2ccsc2)c1,inactive
16,NS(=O)(=O)c1ccccc1NC(=O)c1c(O)c2ccccc2[nH]c1=O,inactive
17,CCS(=O)(=O)N1CCC(N2CCN(c3ccccc3)CC2)CC1,inactive
18,Cc1cc(=O)oc2cc(OCC(=O)N3CCN(c4ccc(F)cc4)CC3)c(Cl)cc12,inactive
19,O=[N+]([O-])c1ccc(N2CCSCC2)cc1O,inactive
20,Cc1cccc(NS(=O)(=O)c2ccc(C(=O)NCC(C)(C)N3CCOCC3)cc2)c1C,inactive
21,COc1ccc(S(=O)(=O)NCCCCOc2ccc(Cl)cc2)cc1,inactive
22,O=C(Nc1ccn(Cc2ccccc2)n1)c1n[nH]c([N+](=O)[O-])c1Cl,7.08 µM (active)
23,COC(=O)c1ccc2c(=O)n(CCN3CCOCC3)c(SCC(=O)Nc3cccc(OC)c3)nc2c1,inactive
24,Cn1c(=O)c2c(nc(NCCNC(=O)c3ccco3)n2Cc2ccccc2F)n(C)c1=O,inactive
25,O=C(O)c1ccc(/C=N/NC(=S)NCc2ccccc2)cc1,inactive
26,Cc1cccc(NC(=O)C2CCCN(C(=O)NCc3ccccc3)C2)c1C (centres undefined),inactive
